Consider 25 compounds from PubChem BioAssay (EPA / NIEHS).

Records with an inconclusive call do not appear. Calls of active or inactive are those of the source. How the source made its calls: active means hit-call score of the fitted dose curve at least 0.9, where 1 is the maximum; inconclusive means response in the unintended direction; inactive means score below 0.9.

Usually AC50 stands for the midpoint of the concentration-response curve, whichever way the signal moves.

Assay [1] deals with human Janus Kinase 2 (Jak2), JAK2 (gene 3717) (UniProt O60674). Description: NVS_ENZ_hJak2: NovaScreen (NVS) Enzymatic Assay for human Janus Kinase 2 (Jak2) (AID 2283169). The procedure, abridged:
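Single-point duplicate screen at 25 uM, with hits run in concentration series to a 50 uM top dose. Substrate-product separation by mobility shift with fluorescence detection, 1 h post-dosing; DMSO baseline.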

Assay [2] concerns the target human c-Jun N-terminal Kinases (JNK2), MAPK9 (gene 5601) (UniProt P45984). Description: NVS_ENZ_hJNK2: NovaScreen (NVS) Enzymatic Assay for human c-Jun N-terminal Kinases (JNK2) (AID 2283171). The procedure, abridged:
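Chemicals first tested in duplicate at 25 uM, then in singleton concentration series up to 50 uM, against extracted JNK2 enzyme. Activity loss read by fluorescence with mobility-shift separation 1 h post-dose; DMSO baseline.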

Assay [3] concerns the target human LYN Proto-Oncogene, Src family Tyrosine Kinase (LynA), LYN (gene 4067) (UniProt P07948). Description: NVS_ENZ_hLynA: NovaScreen (NVS) Enzymatic Assay for human LYN Proto-Oncogene, Src family Tyrosine Kinase (LynA) (AID 2283173). The method, boiled down:
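Recombinant kinase with fluorescent substrate; product separated from substrate by electrophoretic mobility shift and read 1 h after dosing. Duplicate screen at 25 uM, then concentration-response up to 50 uM; activity scored as signal loss against DMSO.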

Assay [4] addresses human Matrix Metalloproteinase-9 (MMP9), MMP9 (gene 4318) (UniProt P14780). In words: NVS_ENZ_hMMP9: NovaScreen (NVS) Enzymatic Assay for human Matrix Metalloproteinase-9 (MMP9) (AID 2283190).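 Further: cell-free recombinant MMP9 protease activity read by fluorescent substrate signal; active means inhibition seen as loss of fluorescence signal versus DMSO.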 The method, boiled down: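 Cell-free fluorescence-intensity enzyme activity assay using extracted protein, read 1 h after dosing. Loss of signal versus DMSO baseline indicates inhibition; primary screen in duplicate at 25 uM, actives followed up in concentration series.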

Assay [5] concerns the target human Phosphodiesterase 4A1 (PDE4A1), PDE4A (gene 5141) (UniProt P27815). Description: NVS_ENZ_hPDE4A1: NovaScreen (NVS) Enzymatic Assay for human Phosphodiesterase 4A1 (PDE4A1) (AID 2283191). The method, boiled down: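 Fluorescent substrate turnover by recombinant PDE4A1 read after 1 h by mobility-shift separation. Primary duplicate screen at 25 uM; hits retested in concentration series with a 50 uM maximum, relative to DMSO.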

The target in assay [6] is human Phosphodiesterase 5 (PDE5), PDE5A (gene 8654) (UniProt O76074). Description: NVS_ENZ_hPDE5: NovaScreen (NVS) Enzymatic Assay for human Phosphodiesterase 5 (PDE5) (AID 2283194). The method, boiled down: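 Screening began in duplicate at 25 uM, with actives taken into concentration-response. Enzyme activity of recombinant PDE5 toward its substrate was measured at 1 h by fluorescence mobility-shift detection, relative to DMSO controls.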

The target in assay [7] is human Phosphodiesterase 10 (PDE10), PDE10A (gene 10846) (UniProt Q9Y233). In words: NVS_ENZ_hPDE10: NovaScreen (NVS) Enzymatic Assay for human Phosphodiesterase 10 (PDE10) (AID 2283195). The method, boiled down: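 Biochemical single-readout PDE10A assay, cell-free, extracted protein. Compounds first screened at 25 uM in duplicate, hits then titrated to 50 uM max. Activity measured after 1 h; loss-of-signal fitted against DMSO negative control.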
human Phosphodiesterase 10 (PDE10), PDE10A (gene 10846), sequence (Q9Y233 whole entry, looked up): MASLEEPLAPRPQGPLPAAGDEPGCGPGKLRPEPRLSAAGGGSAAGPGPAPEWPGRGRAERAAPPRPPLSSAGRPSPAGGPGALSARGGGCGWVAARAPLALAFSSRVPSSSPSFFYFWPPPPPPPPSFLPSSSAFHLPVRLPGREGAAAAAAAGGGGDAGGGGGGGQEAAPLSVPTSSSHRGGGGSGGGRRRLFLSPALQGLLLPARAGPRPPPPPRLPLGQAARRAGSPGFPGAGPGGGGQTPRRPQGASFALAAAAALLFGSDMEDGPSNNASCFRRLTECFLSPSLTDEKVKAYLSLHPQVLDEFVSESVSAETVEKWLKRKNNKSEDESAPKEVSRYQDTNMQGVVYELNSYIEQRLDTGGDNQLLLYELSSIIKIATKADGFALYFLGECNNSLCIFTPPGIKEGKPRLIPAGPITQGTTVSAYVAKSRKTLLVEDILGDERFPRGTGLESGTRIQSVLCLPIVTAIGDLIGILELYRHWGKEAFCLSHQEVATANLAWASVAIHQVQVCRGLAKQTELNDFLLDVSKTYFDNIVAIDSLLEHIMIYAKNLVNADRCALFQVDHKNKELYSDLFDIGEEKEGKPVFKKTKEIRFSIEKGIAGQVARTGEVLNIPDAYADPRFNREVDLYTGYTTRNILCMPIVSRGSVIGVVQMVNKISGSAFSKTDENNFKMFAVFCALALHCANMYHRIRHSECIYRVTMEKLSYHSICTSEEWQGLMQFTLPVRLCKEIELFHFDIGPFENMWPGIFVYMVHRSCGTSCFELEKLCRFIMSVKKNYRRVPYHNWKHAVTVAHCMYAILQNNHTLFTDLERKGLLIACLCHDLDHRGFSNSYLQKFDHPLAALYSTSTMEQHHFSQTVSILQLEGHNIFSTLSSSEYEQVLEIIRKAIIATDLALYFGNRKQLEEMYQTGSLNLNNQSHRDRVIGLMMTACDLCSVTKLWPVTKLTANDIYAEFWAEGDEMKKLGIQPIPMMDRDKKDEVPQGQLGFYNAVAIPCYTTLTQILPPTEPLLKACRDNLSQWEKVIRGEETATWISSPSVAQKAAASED

The target of assay [8] is Serine/threonine-protein phosphatase PP1-alpha catalytic subunit (Homo sapiens) (UniProt P62136). Description: NVS_ENZ_hPPP1CA: NovaScreen (NVS) Enzymatic Assay for human Protein Phosphatase 1 Aatalytic subunit Alpha (PPP1CA) (AID 2283200). The procedure, abridged:
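Chemicals were first screened in duplicate at 25 uM, and those passing threshold (e.g. 30% inhibition) were run as concentration series to 50 uM. Cell-free recombinant protein, 1.33 h read, fluorescent substrate/product mobility-shift detection, normalised to DMSO.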

Assay [9] deals with Glycogen synthase kinase-3 beta (Homo sapiens) (UniProt P49841). Description: NVS_ENZ_hGSK3b: NovaScreen (NVS) Enzymatic Assay for human Glycogen Synthase Kinase-3 beta (GSK3b) (AID 2283165). The procedure, abridged: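 Recombinant enzyme with specific fluorescent substrate, 1 h, product separated by electrophoretic mobility shift. Primary duplicate screen at 25 uM; actives (e.g. 30% inhibition) followed in singleton concentration-response to 50 uM. Signal loss fitted versus DMSO.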
Glycogen synthase kinase-3 beta (Homo sapiens), sequence (P49841 whole entry, looked up): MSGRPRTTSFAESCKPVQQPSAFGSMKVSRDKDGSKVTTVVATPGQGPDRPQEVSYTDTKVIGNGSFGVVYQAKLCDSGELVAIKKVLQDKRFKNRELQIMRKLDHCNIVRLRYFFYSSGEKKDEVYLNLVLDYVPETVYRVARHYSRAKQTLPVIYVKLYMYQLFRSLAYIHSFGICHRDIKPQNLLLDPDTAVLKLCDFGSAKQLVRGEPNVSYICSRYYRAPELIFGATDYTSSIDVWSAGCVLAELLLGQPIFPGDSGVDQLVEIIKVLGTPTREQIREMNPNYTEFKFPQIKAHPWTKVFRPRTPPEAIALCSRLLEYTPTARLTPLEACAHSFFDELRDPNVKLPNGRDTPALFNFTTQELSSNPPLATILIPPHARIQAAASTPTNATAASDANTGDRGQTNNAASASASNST

Assay [10] concerns the target human MAP Kinase-Activated Protein Kinase 2 (MAPKAPK2), MAPKAPK2 (gene 9261) (UniProt P49137). Description: NVS_ENZ_hMAPKAPK2: NovaScreen (NVS) Enzymatic Assay for human MAP Kinase-Activated Protein Kinase 2 (MAPKAPK2) (AID 2283178). The procedure, abridged: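 Chemicals screened in duplicate at 25 uM, then to 50 uM top concentration in concentration-response, against recombinant human MAPKAPK2; substrate conversion read 1 hr post-dosing by fluorescence after electrophoretic mobility-shift separation, loss-of-signal relative to DMSO.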

The target in assay [11] is human Matrix Metalloproteinase-7 (MMP7), MMP7 (gene 4316) (UniProt P09237). In words: NVS_ENZ_hMMP7: NovaScreen (NVS) Enzymatic Assay for human Matrix Metalloproteinase-7 (MMP7) (AID 2283183). The procedure, abridged:
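Compounds first tested at 25 uM in duplicate, then at up to 50 uM in concentration series if active. Protease activity measured by fluorescence intensity 1 h after dosing, with fitting relative to DMSO.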

Assay [12] deals with human Mitogen- and Stress-activated Protein Kinase-1 (Msk1), RPS6KA5 (gene 9252) (UniProt O75582). Description: NVS_ENZ_hMsk1: NovaScreen (NVS) Enzymatic Assay for human Mitogen- and Stress-activated Protein Kinase-1 (Msk1) (AID 2283187). The method, boiled down:
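Chemicals first run in duplicate at 25 uM, with actives followed up in singleton concentration series to 50 uM maximum. Enzyme activity came from substrate/product mobility-shift separation with fluorescence detection after 1 h incubation of the recombinant protein.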

Assay [13] deals with human Phosphoinositide 3-kinase alpha (PI3Ka), PIK3CA (gene 5290) (UniProt P42336). Description: NVS_ENZ_hPI3Ka: NovaScreen (NVS) Enzymatic Assay for human Phosphoinositide 3-kinase alpha (PI3Ka) (AID 2283196). The method, boiled down:
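Enzyme activity as fluorescence after mobility-shift separation of substrate and product, 1 h reaction, recombinant human PI3Kα; concentration-response to 50 uM max for chemicals passing a 25 uM duplicate screen.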

Assay [14] addresses human Protein Phosphatase, Mg2+/Mn2+ Dependent 1A (PPM1A), PPM1A (gene 5494) (UniProt P35813). Description: NVS_ENZ_hPPM1A: NovaScreen (NVS) Enzymatic Assay for human Protein Phosphatase, Mg2+/Mn2+ Dependent 1A (PPM1A) (AID 2283198). The method, boiled down:
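Primary screen in duplicate at 25 uM, with actives then titrated to a maximum of 50 uM. Recombinant PPM1A dephosphorylation of fluorescent substrate measured at 1 h, with substrate and product separated by mobility shift; inhibition fitted against DMSO.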

Assay [15] deals with Collagenase 3 (Homo sapiens) (UniProt P45452). Description: NVS_ENZ_hMMP13: NovaScreen (NVS) Enzymatic Assay for human Matrix Metalloproteinase-13 (MMP13) (AID 2283182). The procedure, abridged:
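Recombinant MMP13 cleaving fluorescent substrate, cell-free, measured 1 h after dosing. Primary duplicate screen at 25 uM; actives tested in concentration-response up to 50 uM; loss of signal relative to DMSO.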

Assay [16] concerns the target Mitogen-activated protein kinase 3 (Homo sapiens) (UniProt P27361). Description: NVS_ENZ_hMAPK3: NovaScreen (NVS) Enzymatic Assay for human Mitogen-Activated Protein Kinase 3 (MAPK 3) (AID 2283177). The procedure, abridged: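 Chemicals were first tested in duplicate at 25 uM, with hits re-run as concentration series (max 50 uM). Recombinant enzyme activity, measured 1 h post-dose in a cell-free format, was read by fluorescence/mobility shift relative to DMSO.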

The target of assay [17] is human Matrix Metalloproteinase-3 (MMP3), MMP3 (gene 4314) (UniProt P08254). In words: NVS_ENZ_hMMP3: NovaScreen (NVS) Enzymatic Assay for human Matrix Metalloproteinase-3 (MMP3) (AID 2283185). The procedure, abridged: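 Fluorescent substrate turnover by recombinant MMP3 read after 1 h, signal loss scored against DMSO. Compounds first run in duplicate at 25 uM single dose, then actives confirmed by concentration series.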

The target of assay [18] is cAMP-dependent protein kinase catalytic subunit alpha (Homo sapiens) (UniProt P17612). In words: NVS_ENZ_hPKA: NovaScreen (NVS) Enzymatic Assay for human Protein Kinase A (PKA) (AID 2283192). The method, boiled down:
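Cell-free kinase activity read by fluorescence after mobility-shift separation of substrate and product, 1 h post-dosing. Single-concentration duplicate screen (25 uM) preceded singleton concentration series (top 50 uM); loss of signal versus DMSO.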

human Matrix Metalloproteinase-7 (MMP7), MMP7 (gene 4316), sequence (P09237 whole entry, looked up): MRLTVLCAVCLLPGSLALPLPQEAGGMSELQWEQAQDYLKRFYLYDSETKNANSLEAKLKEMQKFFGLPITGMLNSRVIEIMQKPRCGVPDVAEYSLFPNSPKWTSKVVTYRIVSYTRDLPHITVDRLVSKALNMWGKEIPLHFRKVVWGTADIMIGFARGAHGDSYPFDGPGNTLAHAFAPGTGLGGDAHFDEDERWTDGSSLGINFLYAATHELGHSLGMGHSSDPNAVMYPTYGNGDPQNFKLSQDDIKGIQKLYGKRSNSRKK
human MAP Kinase-Activated Protein Kinase 2 (MAPKAPK2), MAPKAPK2 (gene 9261), sequence (P49137 whole entry, looked up): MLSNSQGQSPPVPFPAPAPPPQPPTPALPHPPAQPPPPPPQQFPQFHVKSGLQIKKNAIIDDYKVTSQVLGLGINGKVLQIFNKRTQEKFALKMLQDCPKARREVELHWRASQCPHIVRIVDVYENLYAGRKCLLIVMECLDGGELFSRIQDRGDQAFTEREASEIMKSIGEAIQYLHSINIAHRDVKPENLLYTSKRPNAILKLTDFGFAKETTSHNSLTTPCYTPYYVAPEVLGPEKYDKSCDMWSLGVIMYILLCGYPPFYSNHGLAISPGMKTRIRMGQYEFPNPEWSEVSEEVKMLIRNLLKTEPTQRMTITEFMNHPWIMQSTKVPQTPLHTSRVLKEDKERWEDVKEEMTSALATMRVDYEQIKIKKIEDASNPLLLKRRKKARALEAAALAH
Serine/threonine-protein phosphatase PP1-alpha catalytic subunit (Homo sapiens), sequence (P62136 whole entry, looked up): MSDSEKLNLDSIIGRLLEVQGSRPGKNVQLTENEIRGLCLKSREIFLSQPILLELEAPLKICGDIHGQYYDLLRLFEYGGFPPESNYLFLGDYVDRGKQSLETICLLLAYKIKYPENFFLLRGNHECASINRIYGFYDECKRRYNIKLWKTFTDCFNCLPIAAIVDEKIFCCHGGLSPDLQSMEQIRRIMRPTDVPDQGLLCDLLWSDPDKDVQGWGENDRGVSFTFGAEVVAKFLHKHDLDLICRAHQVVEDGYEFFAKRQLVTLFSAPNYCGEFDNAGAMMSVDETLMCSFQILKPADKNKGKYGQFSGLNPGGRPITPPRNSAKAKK
human Janus Kinase 2 (Jak2), JAK2 (gene 3717), sequence (O60674 whole entry, looked up): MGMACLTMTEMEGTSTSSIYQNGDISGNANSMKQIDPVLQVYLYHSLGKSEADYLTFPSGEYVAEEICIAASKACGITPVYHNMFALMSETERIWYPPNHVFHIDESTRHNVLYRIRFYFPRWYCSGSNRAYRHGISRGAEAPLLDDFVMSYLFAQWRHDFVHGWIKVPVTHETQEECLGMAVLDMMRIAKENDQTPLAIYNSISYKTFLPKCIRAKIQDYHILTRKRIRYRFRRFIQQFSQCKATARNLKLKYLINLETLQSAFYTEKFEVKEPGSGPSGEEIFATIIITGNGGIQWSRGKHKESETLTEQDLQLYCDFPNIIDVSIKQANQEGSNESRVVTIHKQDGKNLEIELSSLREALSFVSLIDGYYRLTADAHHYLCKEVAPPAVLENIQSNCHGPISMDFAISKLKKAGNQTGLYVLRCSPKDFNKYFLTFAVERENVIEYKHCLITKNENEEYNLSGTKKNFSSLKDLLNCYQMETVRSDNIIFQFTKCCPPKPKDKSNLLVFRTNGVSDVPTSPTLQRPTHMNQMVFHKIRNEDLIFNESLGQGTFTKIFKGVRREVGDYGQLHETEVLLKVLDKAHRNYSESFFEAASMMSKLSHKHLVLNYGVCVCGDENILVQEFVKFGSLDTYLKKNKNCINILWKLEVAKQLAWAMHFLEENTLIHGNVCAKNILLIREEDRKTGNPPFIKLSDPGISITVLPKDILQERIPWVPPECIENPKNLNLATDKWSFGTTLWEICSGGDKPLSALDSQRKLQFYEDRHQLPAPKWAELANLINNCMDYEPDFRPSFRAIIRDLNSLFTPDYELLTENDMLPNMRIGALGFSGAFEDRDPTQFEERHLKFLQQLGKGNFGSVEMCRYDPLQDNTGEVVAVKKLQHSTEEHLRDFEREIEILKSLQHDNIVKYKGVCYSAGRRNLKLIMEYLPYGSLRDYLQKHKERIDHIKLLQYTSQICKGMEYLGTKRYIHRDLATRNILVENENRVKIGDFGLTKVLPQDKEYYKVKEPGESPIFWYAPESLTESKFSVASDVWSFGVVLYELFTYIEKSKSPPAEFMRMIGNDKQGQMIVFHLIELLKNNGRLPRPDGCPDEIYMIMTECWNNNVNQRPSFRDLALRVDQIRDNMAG
human Phosphodiesterase 4A1 (PDE4A1), PDE4A (gene 5141), sequence (P27815 whole entry, looked up): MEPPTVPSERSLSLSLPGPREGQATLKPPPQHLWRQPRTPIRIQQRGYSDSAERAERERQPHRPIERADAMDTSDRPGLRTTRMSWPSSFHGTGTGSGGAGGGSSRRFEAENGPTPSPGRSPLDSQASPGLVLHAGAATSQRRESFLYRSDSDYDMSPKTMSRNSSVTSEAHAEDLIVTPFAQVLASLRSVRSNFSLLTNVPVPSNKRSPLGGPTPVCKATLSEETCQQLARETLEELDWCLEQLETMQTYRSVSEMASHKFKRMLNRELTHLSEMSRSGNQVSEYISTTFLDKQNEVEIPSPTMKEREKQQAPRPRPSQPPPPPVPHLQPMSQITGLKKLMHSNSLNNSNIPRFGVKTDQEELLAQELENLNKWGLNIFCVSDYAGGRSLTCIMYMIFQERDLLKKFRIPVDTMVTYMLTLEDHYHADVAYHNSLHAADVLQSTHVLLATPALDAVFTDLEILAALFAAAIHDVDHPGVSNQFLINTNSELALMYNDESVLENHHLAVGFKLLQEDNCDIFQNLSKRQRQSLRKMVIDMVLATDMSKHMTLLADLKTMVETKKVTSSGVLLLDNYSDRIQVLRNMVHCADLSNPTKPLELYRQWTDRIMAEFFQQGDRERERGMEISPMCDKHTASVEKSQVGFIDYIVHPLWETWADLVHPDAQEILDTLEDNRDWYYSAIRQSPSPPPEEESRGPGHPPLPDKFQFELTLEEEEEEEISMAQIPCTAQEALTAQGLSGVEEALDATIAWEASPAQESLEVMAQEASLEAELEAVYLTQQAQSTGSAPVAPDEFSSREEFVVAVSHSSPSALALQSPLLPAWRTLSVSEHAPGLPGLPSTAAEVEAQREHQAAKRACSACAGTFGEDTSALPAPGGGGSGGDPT
human Protein Phosphatase, Mg2+/Mn2+ Dependent 1A (PPM1A), PPM1A (gene 5494), sequence (P35813 whole entry, looked up): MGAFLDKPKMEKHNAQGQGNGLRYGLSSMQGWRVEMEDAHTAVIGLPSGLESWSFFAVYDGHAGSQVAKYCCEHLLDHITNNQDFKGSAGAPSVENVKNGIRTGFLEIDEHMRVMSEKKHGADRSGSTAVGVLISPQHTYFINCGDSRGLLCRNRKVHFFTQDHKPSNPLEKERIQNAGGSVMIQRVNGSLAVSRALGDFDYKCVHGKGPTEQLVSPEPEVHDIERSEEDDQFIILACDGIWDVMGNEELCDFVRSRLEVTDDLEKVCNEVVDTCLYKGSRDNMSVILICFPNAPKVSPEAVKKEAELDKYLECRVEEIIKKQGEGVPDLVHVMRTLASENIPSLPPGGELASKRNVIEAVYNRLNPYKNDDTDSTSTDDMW

As for `CCN(CC)CCNc1ccc(CNC=O)c2sc3ccc(OC)cc3c(=O)c12`, the call in assay [1], in assay [2], in assay [3], in assay [4] and in [8] was inactive. The AC50 in [5] is 11.8 µM (active); in assay [6] it was 6.82 µM (active); in [7], 2.06 µM (active).
In the case of `O=[N+]([O-])c1ccc(O)cc1`, the compound was classed as inactive in assay [9], in assay [10] and in assay [11].
As to `COCC(C)OCC(C)O` (configuration not stated), the call in assay [9], in assay [1], in assay [11], in assay [12] and in assay [13] was inactive.
On to `O=c1c(-c2ccc(O)cc2)coc2cc(O)ccc12`, for which the result in [9] was inactive.
Regarding `CCCCCCC(=O)O`, the result in [6] and in assay [14] was inactive.
For `CC(O)CO` (configuration not stated), the call in assay [6] was inactive.
As for `CC(C)(C)c1cccc(C(C)(C)C)c1O`, the outcome in [8] was inactive.
`NC(=O)N(O)[C@@H]1C=C[C@H](Oc2cccc(Oc3ccc(F)cc3)c2)C1`: the AC50 in [5] was 23 µM (active). Further, the compound was called inactive in assay [14].
With `CCCCCCCCCCCCCCCS(=O)(=O)Oc1ccccc1`, the compound was classed as inactive in [1] and in [5].
`CC(C)(C)CC(C)(C)c1ccc(O)c(-n2nc3ccccc3n2)c1`: the compound was called inactive in assay [1] and in assay [12].
For `COC(=O)CCCCC(=O)OC`, the call in assay [6] and in [14] was inactive.
For the compound `CCc1nn(C2CCCCC2)c2cc(C3(C#N)CCC(C(=O)O)CC3)ccc12` (configuration not stated), the AC50 in assay [15] is 19.4 µM (active); in [5], 0.00229 µM (active). Also, the outcome in assay [6] and in assay [7] was inactive.
Regarding `OC1CCC(C2CCCCC2)CC1` (configuration not stated), the call in assay [10] was inactive.
Regarding `CC[C@H](c1ccc(O)cc1)[C@@H](CC)c1ccc(O)cc1`, the compound was classed as inactive in assay [10] and in assay [11].
For `c1ccc2cc3c(ccc4ccccc43)cc2c1`, the compound was classed as inactive in assay [11] and in assay [5].
In the case of `OCCC(F)(F)C(F)(F)C(F)(F)C(F)(F)C(F)(F)C(F)(F)F`, the outcome in assay [6] was inactive.
For `OCCC(F)(F)C(F)(F)C(F)(F)C(F)(F)C(F)(F)C(F)(F)C(F)(F)C(F)(F)F`, the result in assay [10] was inactive.
For `CCCCCCCCCCCCCC[N+](C)(C)C`, the call in [4] and in [7] was inactive. For the same compound, in [13], the AC50 was 8.66 µM (active).
In the case of `CCCCOCCO`, in [8], the compound was called inactive.
Same read-out and setting: in the case of `CN1CCC[C@H]1c1cccnc1` it was “inactive”; in that of `CCCOC(=O)c1ccc(O)cc1`, “inactive”.
Consider `O=C(O)c1ccccc1C(c1ccc(O)cc1)c1ccc(O)cc1`, for which, in [16], the compound was classed as inactive.
For the compound `CCCOc1sc(C(=O)N2CCC(c3cc(CN)ccc3F)CC2)c(C)c1Br`, the result in assay [17], in assay [18] and in assay [14] was inactive.
Take `NC(=O)N1C(=O)C(C(=O)c2cc(Cl)cs2)c2cc(F)c(Cl)cc21` (configuration not stated): in assay [18], the AC50 was 25 µM (active).
For the compound `CC(C)CCCCCCOC(=O)CCCCC(=O)OCCCCCCC(C)C`, the outcome in assay [17] was inactive.
